Drawing on PubChem BioAssay (NCI), this text covers growth for 7 compounds.

Test systems include SR leukemia; RPMI-8226 leukemia; OVCAR-8 ovarian; OVCAR-5 ovarian; OVCAR-4 ovarian; SK-OV-3 ovarian; IGROV1 ovarian; OVCAR-3 ovarian; HS 578T breast; NCI/ADR-RES ovarian; T-47D breast; BT-549 breast; MDA-MB-435 melanoma; SW-620 colon; MCF7 breast; HCT-116 colon; HCC-2998 colon; KM12 colon.
Holding throughout (test): NCI-60 one-dose screen, 48 h (100 = growth as untreated, 0 = no growth, -100 = all killed)
Conditions in all cases: 10 µM unless noted

This is part of a sample that, as a whole, favours compounds with a hit. Of some 83,000 tested, about 20% had one in any assay.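 Single-dose data. Exposure time 48 hours. Values below 10 considered active.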 Unmarked numbers belong to inactive results. Calls of active or inactive are those of the source.

Turning to `O=S(=O)(NCCNc1cc(-c2cn(-c3ccccc3)nc2-c2cccc(O)c2)ccn1)c1ccc(F)cc1`, the growth with SR leukemia was -5.97% (active); in the test with RPMI-8226 leukemia it was 9.5% (active); with OVCAR-8 ovarian it was 23.7%; in the test with OVCAR-5 ovarian, 62.9%; in the test on OVCAR-4 ovarian it was 41.3%; in the test with SK-OV-3 ovarian, 46.4%. In addition, the growth is 46.2% with IGROV1 ovarian; 35.8% in the test on OVCAR-3 ovarian; 15.7% in the test with HS 578T breast; 17.9% with NCI/ADR-RES ovarian; 7.88% (active) in the test on T-47D breast; 32.2% with BT-549 breast. For the same compound, the growth was 2.49% (active) with MDA-MB-435 melanoma; 18.8% with SW-620 colon; 10.7% with MCF7 breast; 23.9% in the test with HCT-116 colon; -34.9% (active) with HCC-2998 colon; 11.3% in the test on KM12 colon.

Turning to `Cn1c2c(Cl)c(Cl)ccc2c2c(C#N)c[nH]c(=O)c21`, the growth with SR leukemia is 112%; in the test with RPMI-8226 leukemia, 65.2%; in the test with OVCAR-8 ovarian, 91.2%; in the test with OVCAR-5 ovarian, 123%; with OVCAR-4 ovarian it was 99.5%; in the test on SK-OV-3 ovarian, 107%. Moreover, the growth in the test with IGROV1 ovarian was 89.5%; with OVCAR-3 ovarian it was 110%; in the test with HS 578T breast, 84.5%; in the test on NCI/ADR-RES ovarian it was 103%; with T-47D breast, 102%; with BT-549 breast, 120%. Also, the growth was 115% with MDA-MB-435 melanoma; 106% in the test on SW-620 colon; 96.5% in the test with MCF7 breast; 92.7% in the test on HCT-116 colon; 97.2% in the test on HCC-2998 colon; 111% in the test on KM12 colon.

`CCC1C(=O)COC1=O` (stereo unspecified): the growth was 99.2% in the test with SR leukemia; 83.9% in the test with RPMI-8226 leukemia; 96.6% in the test on OVCAR-8 ovarian; 108% in the test on OVCAR-5 ovarian; 105% in the test on OVCAR-4 ovarian; 71.4% in the test on SK-OV-3 ovarian. The growth was 104% in the test on IGROV1 ovarian; 109% with OVCAR-3 ovarian; 99.1% in the test on HS 578T breast; 87.9% in the test with NCI/ADR-RES ovarian; 71.6% with T-47D breast; 95.9% with BT-549 breast. Besides, the growth is 103% in the test with MDA-MB-435 melanoma; 98% in the test on SW-620 colon; 94.8% in the test with MCF7 breast; 85.8% in the test with HCT-116 colon; 107% with HCC-2998 colon; 101% in the test with KM12 colon.

As for `COc1ccc2c(c1)c(-c1nc(-c3cn(C)c4ncccc34)cs1)cn2CCCN1CCCCC1`, the growth in the test on SR leukemia is -39.1% (active); with RPMI-8226 leukemia it was -8.74% (active); in the test on OVCAR-8 ovarian it was 59.6%; with OVCAR-5 ovarian, 85.3%; in the test on OVCAR-4 ovarian, 74.7%; in the test on SK-OV-3 ovarian it was 89.8%. The growth with IGROV1 ovarian was 66.1%; in the test on OVCAR-3 ovarian, -52.1% (active); in the test on HS 578T breast it was 73.7%; in the test with NCI/ADR-RES ovarian, 69.5%; in the test on T-47D breast, 64%; in the test with BT-549 breast it was 80.5%. Moreover, the growth in the test on MDA-MB-435 melanoma is 26%; with SW-620 colon, -22.9% (active); with MCF7 breast, 34%; in the test with HCT-116 colon it was -93.2% (active); with HCC-2998 colon, 102%; in the test on KM12 colon, 57.4%.

As for `CCN(CC)CCCCCNc1cc(OC(=O)c2ccccc2)cc2cccnc12`, the growth was -38.1% (active) with SR leukemia; 100% with RPMI-8226 leukemia; 121% with OVCAR-8 ovarian; 121% with OVCAR-5 ovarian; 80.9% in the test on OVCAR-4 ovarian; 108% in the test with SK-OV-3 ovarian. Besides, the growth with IGROV1 ovarian is 105%; with OVCAR-3 ovarian, 51.6%; in the test on HS 578T breast, 103%; with NCI/ADR-RES ovarian, 99.3%; in the test with T-47D breast it was 76.6%; in the test with BT-549 breast it was 97.2%. Further, the growth in the test with MDA-MB-435 melanoma is 53.6%; with SW-620 colon, 80.8%; in the test with MCF7 breast, 134%; in the test on HCT-116 colon, 44.5%; in the test with HCC-2998 colon, 104%; in the test on KM12 colon, 81.3%.

Take `CC1(C)CC[C@]2(CO)CC[C@]3(C)C(=CC[C@@H]4[C@@]5(C)CC[C@H](NCO)C(C)(C)[C@@H]5CC[C@]43C)[C@@H]2C1`: the growth in the test on SR leukemia was -34.7% (active); in the test on RPMI-8226 leukemia, -29.1% (active); with OVCAR-8 ovarian it was -35.6% (active); with OVCAR-5 ovarian, 2.64% (active); with OVCAR-4 ovarian it was -32.5% (active); in the test with SK-OV-3 ovarian it was 70.8%. Besides, the growth with IGROV1 ovarian is -56% (active); in the test with OVCAR-3 ovarian, -66.2% (active); with HS 578T breast it was 11.4%; with NCI/ADR-RES ovarian it was -64.8% (active); with T-47D breast, 4.47% (active); with BT-549 breast, 59.1%. For the same compound, the growth with MDA-MB-435 melanoma was -5.37% (active); with SW-620 colon it was -71.9% (active); with MCF7 breast, -26.3% (active); with HCT-116 colon, -78.2% (active); in the test on HCC-2998 colon, 6.82% (active); with KM12 colon, -80.7% (active).

With `Nc1c(C(=O)Nc2c(Cl)cccc2Cl)sc2nc3c(cc12)CCCC3`, the growth in the test with SR leukemia was 12%; in the test on RPMI-8226 leukemia, 93.4%; in the test on OVCAR-8 ovarian it was 84.9%; with OVCAR-5 ovarian, 105%; with OVCAR-4 ovarian, 89.9%; in the test on SK-OV-3 ovarian, 83.3%. The growth with IGROV1 ovarian was 79.5%; with OVCAR-3 ovarian it was 64%; with HS 578T breast it was 82.3%; in the test with NCI/ADR-RES ovarian, 60.8%; in the test on T-47D breast, 69%; in the test with BT-549 breast, 90.1%. For the same compound, the growth in the test on MDA-MB-435 melanoma is 5.24% (active); with SW-620 colon, 51%; with MCF7 breast it was 43.7%; in the test on HCT-116 colon, 47.8%; in the test on HCC-2998 colon, 92.5%; in the test on KM12 colon, 68.6%.
